# According to ChEMBL document CHEMBL1157539, “Thousands of chemical starting points for antimalarial lead identification” (Nature, 2010):
# System: Plasmodium falciparum
# Assay: GSK_TCMDC: Inhibition of Plasmodium falciparum 3D7 in whole red blood cells, using parasite LDH activity as an index of growth. Test compounds present at 2uM
# Assay type: functional
row,SMILES,Inhibition
1,O=C(NC1CCN(c2ncc(C(F)(F)F)cc2Cl)CC1)c1cccs1,84%
2,O=C(NC1CCC(N2CCC(Cc3ccc(F)cc3)CC2)CC1)c1cc2ccccc2[nH]1 (configuration not stated),98%
3,Cl.OC(c1ccccc1)C1CN(CCC2CC3CCC2C3)CCC1(O)c1ccccc1 (configuration not stated),97%
4,COc1ccc2ncc(Cl)c(CCN3CC[C@@H](CNCc4cc5c(cn4)OCS5)C3)c2n1.Cl,99%
5,Cl.N=C(N)c1ccc(-c2cc3ccc(C(=N)N)cc3[nH]2)cc1,99%
6,Cc1cccc(Nc2nccc(Nc3cccc(C(=O)NCCN4CCOCC4)c3)n2)c1,91%
7,CC(=O)Nc1cc(C(=O)Nc2cccc(-c3cccc(-c4nc5cccc(C)c5[nH]4)c3)c2)ccc1C,100%
8,CC[C@H](NC(=O)c1c(CN2CCC(N3CCCCC3)CC2)c(-c2ccccc2)nc2cc(O)ccc12)c1ccccc1,94%
9,CCOC(=O)C(C(=O)OCC)c1nc(C)ns1,99%
10,CN(C)CCCOc1cc(NC(=O)Nc2ccc(-c3ccncc3)c3ccccc23)ccc1I.Cl,100%
11,O=C(/C=C/c1ccc(Cl)c(Cl)c1)NCCCCN1CCCN(C(=O)Nc2ccc(F)c(Cl)c2)CC1,87%
12,Br.CC(C)(C)c1ccc(Cn2c(=N)n(CC(=O)c3ccc(-c4ccccc4)cc3)c3ccccc32)cc1,98%
13,COc1ccc(C2CC(c3ccccc3O)=NN2C(=O)c2ccco2)cc1OC (configuration not stated),96%
14,Oc1ccc(CCNc2nc(NCc3ccccc3-c3ccc(C(F)(F)F)cc3)nc(N3CCNCC3)n2)cc1,97%
15,Cc1cccc(CNc2nc(C)cc(N[C@@H](CC(C)C)C(=O)NCCOc3ccccc3)n2)c1.O=C(O)C(F)(F)F,93%
16,COc1ccc(NC(=O)C2c3ccccc3C(=O)N(C3CCCC3)C2c2cccs2)c(OC)c1 (configuration not stated),84%
17,CC(C)Sc1nc(-c2ccccc2)nc2c1COC(C)(C)C2,98%
18,CCOc1ccc2c(=NN=Cc3ccccc3F)cc(C)[nH]c2c1,100%
19,COC(=O)c1cccc(NC(=O)NCCNc2ccnc(Nc3ccc(F)cc3)n2)c1,93%

row,SMILES,Inhibition
1,Cc1csc2nc(-c3ccccn3)nc(Nc3ccc4ncsc4c3)c12.Cl,85%
2,CCCCOc1ccc(CNCCCCCCNCc2ccc(OCCCC)c3ccccc23)c2ccccc12.CS(=O)(=O)O,81%
3,O=C(C=Cc1cccs1)Nc1ccc(-c2nc3ccccc3[nH]2)cc1,83%
4,CS(=O)(=O)CCNCc1cccc(-c2cc3c(Nc4ccc(OCc5cccc(F)c5)c(Cl)c4)ncnc3s2)c1.O=C(O)C(F)(F)F,100%
5,COc1cccc(C23NC(=Nc4nc5ccccc5[nH]4)NC2(c2cccc(OC)c2)NC(=Nc2nc4ccccc4[nH]2)N3)c1 (configuration not stated),100%
6,CCN(CC)CCCNc1nccc(N2CCc3ncnc(Nc4ccc(OCc5cccc(F)c5)c(Cl)c4)c3C2)n1,100%
7,Nc1cccc(CNCc2ccc(-c3ccc(-c4nc5ccccc5[nH]4)s3)cc2)c1.O=C(O)C(F)(F)F,100%
8,CCc1c[nH]c2c(N3CCCS3(=O)=O)cc(C(=O)N[C@@H](Cc3ccccc3)[C@H](O)CNC(C)(C)c3cccc(C(F)(F)F)c3)cc12.O=CO,97%
9,CCCNc1ccc2nccc(CCN3CCC(NCc4ccc5c(n4)NC(=O)CS5)CC3)c2n1,100%
10,O=C(/C=C/c1ccc(Cl)c(Cl)c1)NCCCCCN1CCC(NC(=O)c2cc(Cl)ccc2F)CC1,92%
11,O=C(O)C(F)(F)F.c1cc(CN2CCCCC2)cc(-c2ccc(-c3nc4ccccc4[nH]3)cc2)c1,100%
12,Cc1c(CN2CCCCC2)cccc1OCCCNc1nc(NCCc2ccc(O)cc2)nc(N2CCNCC2)n1.O=C(O)C(F)(F)F,100%
13,Br.N=C1N=C(N)NC2(CCCCC2)N1OCC1CCCCC1,96%
14,CC(=O)NCCNc1cc(N2CCc3ncnc(Nc4ccc(OCc5c(F)cccc5F)c(Cl)c4)c3C2)ncn1,100%
15,CC(=O)Nc1ncc(C(=O)Nc2cccc(-c3ccc(-c4nc5cccc(C)c5[nH]4)cc3)c2)s1,100%
16,COc1ccc(-c2ccc3c(-c4cccc(S(C)(=O)=O)c4)cnc(N)c3c2)cc1,89%
17,Cc1ccc(CNC(=O)[C@H](CCCN)Nc2nc(NCC3CCCCC3)ncc2C)cc1.O=C(O)C(F)(F)F,92%
18,CCc1cc(OC)c(C(=O)NC2CCN(C[C@H](O)c3ccnc4ccc(OC)cc34)CC2)cc1Br,98%
